Among the data in PubChem BioAssay AID778 (Sanford-Burnham Center for Chemical Genomics, 2007) are inhibition values, retold here.

About 20,000 (21%) of roughly 96,000 compounds were called active.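 Rule for the calls: active = CYP2C19 inhibition above a set limit at 5 µM in the primary screen (cut at about 50% in these data); inactive = the rest.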 These entries were drawn from the full list.

Cytochrome P450 2C19 (Homo sapiens), sequence (P33261 whole entry, looked up): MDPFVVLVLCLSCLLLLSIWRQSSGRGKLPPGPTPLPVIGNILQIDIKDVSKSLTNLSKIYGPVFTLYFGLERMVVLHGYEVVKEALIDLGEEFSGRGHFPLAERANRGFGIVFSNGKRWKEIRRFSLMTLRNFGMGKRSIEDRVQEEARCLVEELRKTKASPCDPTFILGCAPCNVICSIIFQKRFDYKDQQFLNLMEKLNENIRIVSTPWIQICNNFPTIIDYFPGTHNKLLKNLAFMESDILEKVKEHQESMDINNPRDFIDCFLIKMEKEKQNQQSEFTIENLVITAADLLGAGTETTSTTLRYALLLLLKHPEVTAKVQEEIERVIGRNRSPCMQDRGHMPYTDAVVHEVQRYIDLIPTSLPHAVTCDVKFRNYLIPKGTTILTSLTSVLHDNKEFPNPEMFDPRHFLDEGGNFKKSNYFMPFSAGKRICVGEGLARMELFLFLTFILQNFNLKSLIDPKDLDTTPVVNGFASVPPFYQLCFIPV

This experiment has as its target Cytochrome P450 2C19 (Homo sapiens) (UniProt P33261). Briefly: blockers of cytochrome P450 2C19 activity – biochemical, luminescence, ADME assay, primary screen (AID 778).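 Note: plate controls were negative control wells for no effect and 2.5 mM tranylcypromine positive control for full effect.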 Conditions: CYP2C19 Supersomes, luciferin-H EGE luminescence, 30 min; at 5 µM; hits give high values.
Broadly, the inhibition is the drop in the measured response relative to a control, in per cent. In the case of `CCc1ccc(-c2nnn(Cc3nn[nH]n3)n2)cc1`, the inhibition was 14.2% (inactive).
Take `COc1cc(/C=C2/C(=O)ON=C2C)ccc1OCc1ccccc1F`: the inhibition is 17.5% (inactive).
Regarding `O=C(c1ccco1)N1CCN(C(=O)c2ccc(COc3ccc(F)cc3)o2)CC1`, the inhibition was 25.1% (inactive).
For `CCCC(=O)Nc1nc2ccc(NC(=O)c3cccnc3)cc2s1`, the inhibition was 16.4% (inactive).
As to `CCc1ccc(/C=N/NC(=O)c2ccc(OC3CCCC3)cc2)s1`, the inhibition was 25.8% (inactive).
As for `CCOC(=O)c1nnn(-c2nonc2-n2cccc2)c1CN1CCC(C(=O)OCC)CC1`, the inhibition is 98% (active).
Regarding `Cc1nc2ccc(S(=O)(=O)NC(C(=O)N3CCCCCC3)C(C)C)cc2s1` (stereo not given), the inhibition was 21.2% (inactive).
The same measure for `O=S(=O)(Cc1cc(Sc2ccccc2)nc(-c2ccccc2)n1)c1ccccc1`: 50.5% (active); for `COc1ccc(Cl)cc1S(=O)(=O)N1CCN(CC(=O)C(C)(C)C)CC1`: 85.9% (active); for `COc1ccc(-c2nc(CS(=O)CC(=O)N3CCc4ccccc4C3)c(C)o2)cc1` (stereo not given): 17.7% (inactive).
Regarding `CSc1cccc(NC(=O)C2CCCN2S(=O)(=O)c2ccc3c(c2)CCC(=O)N3)c1` (stereo not given), the inhibition was 56.8% (active).
With `O=C(c1ccccc1)c1cc(-c2ccccn2)c(N2CCOCC2)s1`, the inhibition is 14.1% (inactive).
Consider `COc1ccc(NC(=O)COC(=O)Cn2c(C)nc3ccccc32)cc1OC`, for which the inhibition was -0.3% (inactive).
For `COc1ccc(F)cc1S(=O)(=O)Nc1ccc2c(c1)OCO2`, the inhibition is 69.4% (active).
Turning to `CCOC(=O)c1ccc(-n2c(C)nc3c(cnn3-c3ccccc3C)c2=O)cc1`, the inhibition is -20.1% (inactive).
The same measure for `CCSc1ccccc1C(=O)NCc1ccc(OC)cc1`: 96.2% (active).
With `NC(=O)C1(N2CCCCC2)CCN(C(=S)Nc2ccc(Cl)cc2)CC1`, the inhibition is 70.7% (active).
The same measure for `CCC(=O)Nc1sc(C(=O)N2CCCCC2)c(C)c1C#N`: 19.7% (inactive).
The same measure for `Cn1c(=O)c2c(nc(OCc3cccnc3)n2Cc2ccccc2)n(C)c1=O`: 16.8% (inactive); for `Fc1c(F)c(C(F)(F)F)c(F)c(F)c1N1CCN(c2ccc3nnc(C(F)(F)F)n3n2)CC1`: 0.5% (inactive); for `Cc1sc2c(c1C)c(=O)n(-c1ccccc1)c1nncn21`: -7.8% (inactive).
Consider `O=S(=O)(O)c1nc2ccccc2n1Cc1ccc(Cl)cc1`, for which the inhibition is 2.7% (inactive).
In the case of `CC1(C)Cc2ccccc2-c2nc(CN3CCOCC3)[nH]c(=O)c21`, the inhibition was 9.2% (inactive).
As for `Cc1ccccc1-c1nnn(CC(=O)c2ccc(S(=O)(=O)N3CCCC3)cc2)n1`, the inhibition is 14.5% (inactive).
Consider `Cc1ccc(S(=O)(=O)NC(C)C(=O)Nc2ccccc2C(=O)N2CCCC2)cc1` (stereo not given), for which the inhibition is 21.6% (inactive).
As to `CC(=O)c1c(C)n(-c2ccc(N(C)C)cc2)c2ccc(OCC(N)=O)cc12`, the inhibition is 18.6% (inactive).
The same measure for `CCc1c(C)nc2ncnn2c1N1CCC(C(=O)NCc2ccc3c(c2)OCO3)CC1`: 17.6% (inactive); for `CCOCCCNC(=O)c1c[nH]c2cc(C)ccc2c1=O`: -3.9% (inactive).
Take `COc1ccccc1CCNC(=O)c1cnccn1`: the inhibition was 22.6% (inactive).
Consider `CCc1ccccc1NC(=O)CSc1nnc([C@@H](NC(=O)OC(C)(C)C)C(C)CC)o1` (stereo not given in full), for which the inhibition is 59.4% (active).
With `COc1ccc(C(CNC(=O)c2cccnc2SC)N2CCOCC2)cc1` (stereo not given), the inhibition is 11.3% (inactive).
As for `CCOC(=O)Cn1c(SC)nc2sc3c(c2c1=O)CC(C)(C)OC3`, the inhibition was 8.2% (inactive).
The same measure for `Cc1ccc(-c2nnc(-c3ccc(NC(=O)c4cccs4)cc3)o2)cc1`: 22.1% (inactive); for `COc1cccc(Nc2nnc(SCC(=O)N3CC(C)OC(C)C3)s2)c1` (stereo not given): 36% (inactive).
Next, `O=C(C1CCN(S(=O)(=O)c2cnc[nH]2)CC1)N1CCN(Cc2ccc3c(c2)OCO3)CC1`: 11.6% (inactive); `Cc1nn(Cc2ccc(C(=O)N3N=C(C(F)F)CC3(O)C(F)F)cc2)c(C)c1[N+](=O)[O-]` (stereo not given): 10% (inactive).
`Cc1cccn2c(=O)c(/C=C3\SC(=S)N(CC(C)C)C3=O)c(NCCCOC(C)C)nc12`: the inhibition was 14.7% (inactive).
`CCOC(=O)N1CCN(C(=O)COc2ccc(Cl)cc2C)CC1`: the inhibition was 14.4% (inactive).
Consider `CCC(=O)Nc1ccc(C(=O)Nc2cccc(OC)c2)cc1`, for which the inhibition is -0.7% (inactive).
`COc1ccc(C(CC(=O)O)NC(=O)Cc2ccccc2)cc1` (stereo not given): the inhibition was -9.7% (inactive).
In the case of `O=C(Nc1ccncc1)c1c(F)cccc1F`, the inhibition was 52.4% (active).
Consider `CCCn1c(SCC(=O)Nc2cccc(C(=O)OCC)c2)nnc1-c1ccoc1C`, for which the inhibition is 32.5% (inactive).
As for `Cn1nc([N+](=O)[O-])nc1Sc1ccc(C(C)(C)C)cc1`, the inhibition was 97.1% (active).
Turning to `COC(=O)C1=C(C)Nc2ncnn2C1c1cccnc1` (stereo not given), the inhibition is -0.3% (inactive).
With `CN(Cc1ccccc1)C(=O)CCNC(=O)Cn1cnc2ccccc2c1=O`, the inhibition is -11.7% (inactive).
Consider `S=C(NCc1ccc(Cl)cc1)NC12CC3CC(CC(C3)C1)C2`, for which the inhibition was 47.3% (inactive).
Next, `CSc1nc2ccccc2cc1/C=C(\C#N)c1ccc(Cl)cc1Cl`: 12.7% (inactive); `C=CCn1c(N)cc(=O)nc1SCC(=O)Nc1cccc2ccccc12`: 1% (inactive).
Consider `O=C(Cn1nc(Cc2cccnc2)c2ccccc2c1=O)NCC1CCCO1` (stereo not given), for which the inhibition is 16.7% (inactive).
As to `COc1ccc(OC)c(CNC(=O)C2CCCN(c3nc4ccccc4o3)C2)c1` (stereo not given), the inhibition was 17.2% (inactive).
As for `N/C(=N\OC(=O)Nc1ccc(Cl)c(Cl)c1)c1ncc(C(F)(F)F)cc1Cl`, the inhibition is -13.4% (inactive).
Next, `c1ccc2c(NCC3CCCO3)nc(-c3ccncc3)nc2c1` (stereo not given): 94.5% (active).
In the case of `COCCn1c(=O)[nH]c2cc(C(=O)NCc3cccnc3)ccc2c1=O`, the inhibition was 3.1% (inactive).
Next, `Cc1ccc(S(=O)(=O)N(c2cccc(C)c2)C2CCS(=O)(=O)C2)cc1` (stereo not given): -10.2% (inactive); `CCOc1ccc(NC(=O)C2CC(=O)N=C(N)S2)cc1` (stereo not given): -0.4% (inactive).
Next, `COC(=O)CSc1snnc1-c1ccc(Cl)c(Cl)c1`: 44.8% (inactive); `O=C(C(c1ccccc1)c1ccccc1)N1CCN(CC(O)COc2ccccc2)CC1` (stereo not given): 41.9% (inactive); `Cc1ccc(Cc2c(C)nc3nc(SCC(=O)NCCN4CCOCC4)nn3c2C)cc1`: -3.1% (inactive).
Regarding `C=CCNc1ncnc2ccc(Br)cc12`, the inhibition was 20.7% (inactive).
Next, `O=C(O)COc1nsnc1N1CCOCC1`: -5.8% (inactive); `Cc1cc(Cl)ccc1N1C(=O)CC(SCCC(=O)O)C1=O` (stereo not given): 7.1% (inactive); `Cc1ccc(CNC(=O)c2ccccc2CCc2ccccc2)cc1`: 13.9% (inactive).
With `CC(=O)Nc1ccc(S(=O)(=O)N2CCSCC2)cc1`, the inhibition was 11.2% (inactive).
As for `O/N=C1\CC2(Cc3nonc31)OCCO2`, the inhibition was -5.4% (inactive).
For the compound `C=CCN(C(=O)Cn1ncc2c1-c1cc(C)ccc1OC2)c1ccccc1`, the inhibition is 63.4% (active).
The same measure for `CCCCNC(=S)NNC(=O)c1cc(C)on1`: 26.1% (inactive).
With `CCCCC(=O)N(c1ccc(OC)cc1)C1C=CS(=O)(=O)C1` (stereo not given), the inhibition is 19.8% (inactive).
Turning to `O=C(CSc1nc2ncccc2[nH]1)Nc1ccc2c(c1)OCCO2`, the inhibition was 82.3% (active).
Take `COC(=O)c1cn(-c2ccccc2)nc1-c1cccnc1`: the inhibition was 30.5% (inactive).
Turning to `O=C(Nc1ccn(Cc2ccccc2F)n1)c1ccc(COc2ccc(Cl)cc2Cl)o1`, the inhibition was 57.8% (active).
In the case of `Cc1ccc(C2CC(=O)NC(SCC(=O)OCc3ccccc3)=C2C#N)o1` (stereo not given), the inhibition was 82.5% (active).
`Cc1cnc(NC(=O)CSc2nnc(C)s2)s1`: the inhibition is 19.7% (inactive).
With `CCN(CC)S(=O)(=O)c1ccc(N2CCOCC2)c(C(=O)O)c1`, the inhibition was 9.1% (inactive).
With `CCOc1ccc(C2C(C(=O)O)c3ccccc3C(=O)N2CCN2CCOCC2)cc1` (stereo not given), the inhibition is -12.7% (inactive).
Next, `COc1ccc(OC)c(CN2C(=O)CCC2(C)C(=O)NC2CCCCCC2)c1` (stereo not given): 18.1% (inactive).
The same measure for `COc1ccc(N2C(=O)CCC(C(=O)N(C)C3CCCCC3)C2c2ccc(OC)c(OC)c2)cc1` (stereo not given): 20.3% (inactive); for `O=S(=O)(Nc1nccs1)c1ccc2c(c1)OCCO2`: 56.7% (active); for `C#CC(C)(C)NC(=O)CSc1nc2c(c(=O)n(C)c(=O)n2C)n1CCCC`: -7.1% (inactive).
`Cc1nc(C)c(C(=O)N(c2ccc(C)c(C)c2)C(C(=O)NCc2ccco2)c2ccccc2)s1` (stereo not given): the inhibition is 7.8% (inactive).
Consider `Fc1ccc(Cn2nnnc2C(c2cccs2)N2CCCCCC2)cc1` (stereo not given), for which the inhibition is 96% (active).
Turning to `COc1ccc(C)cc1NC(=O)c1[nH]c(C)c(C(C)=O)c1C`, the inhibition is 51.5% (active).
For `COc1ccc(C2=NOC(C(=O)NCc3ccco3)C2)cc1OC` (stereo not given), the inhibition was -4.7% (inactive).
For the compound `Cc1ccc2nc(Nc3ccccc3O)nc(-c3ccccc3)c2c1`, the inhibition was 10.3% (inactive).
Take `COc1ccc(OC)c(Nc2nc(-c3ccc(O)c(O)c3)cs2)c1`: the inhibition is 27.6% (inactive).
The same measure for `CCC1(C)N(O)C(C)(C)C(c2ccc(OC)cc2)=[N+]1[O-]` (stereo not given): -7.3% (inactive); for `CCOc1ccc(NC(=O)N(CC(C)C)CC(C)C)cc1`: 11.8% (inactive); for `Cc1ccc(SCCN2C(=O)NC(C)(C)C2=O)cc1`: 97.8% (active).
Consider `CCN(CC)CCn1c(=S)[nH]c2ncccc2c1=O`, for which the inhibition was -16.9% (inactive).
Turning to `Cc1[nH]n(-c2ccccc2)c(=O)c1CCOC(=O)c1ccc(C(F)(F)F)cc1`, the inhibition is 31.8% (inactive).
On to `COC(=O)CN(c1nc(C)c(Cl)c(OC)n1)S(=O)(=O)c1ccc(C)cc1`, for which the inhibition is 19.1% (inactive).
Take `CCCCOCCCNC(=O)c1ccccc1OCC`: the inhibition is 48.3% (inactive).
Regarding `COc1ccc(/C=C2/S/C(=N/N=C3\CC4CCC3(C)C4(C)C)NC2=O)cc1` (stereo not given), the inhibition was -9.6% (inactive).
Take `COc1ccc(OCC(=O)NCCc2ccc(S(N)(=O)=O)cc2)cc1`: the inhibition was 19.4% (inactive).
Take `O=C(CCCCCn1c(=O)[nH]c2ccccc2c1=O)NCCc1c[nH]c2ccccc12`: the inhibition is 71.7% (active).
As to `Cc1cc(C(=O)COC(=O)c2cccs2)c(C)n1-c1c(C)n(C)n(-c2ccccc2)c1=O`, the inhibition was -0.8% (inactive).
